BioA inh: M. tuberculosis BioA enzyme inhibitors, primary screen, biochemical, plate reader, single point, HTS; inhibition, % at 9.99 µM; actives 0.096% (n = 360,000); 7,8-diaminopelargonic acid synthase BioA (Mycobacterium tuberculosis); purified M. tuberculosis BioA enzyme; in the data active = inhibition above about 40%
BJeLR lethal: MLPCN primary cell-based screen for lethality selective to Ras in HRASV12 cells; inhibition, % (concentration not given with the values); actives 0.17% (n = 300,000); AID 1554, 2009; BJeLR (HRASV12) viability, CellTiter-Glo ATP luminescence, 48 h; in the data active = inhibition above about 50%
Yp Topo-I inh: Yersinia pestis topoisomerase I inhibitors, primary screen, biochemical, cleavage product accumulation, plate reader, single point | AID 504884, 2011 | DNA topoisomerase I (Yersinia pestis CO92) | activity, % at 10 µM | actives 0.064% (n = 360,000) | Y. pestis Topo-I cleavage product accumulation; in the data active = activity above about 50%, passing the limit was not always enough
CCHF vOTU inh-1: CCHFV vOTU protease inhibitors, primary screen, biochemical, Pep-AMC substrate, fluorescence; actives 0.55% (n = 370,000); inhibition, % at 11.5 µM; also: 0% = vehicle wells with enzyme and 100% = no enzyme wells
Mtb betalactam: beta-lactam sensitization of Mtb H37Rv, H37Rv | actives 0.27% (n = 330,000) | M. tuberculosis H37Rv growth with meropenem, percent inhibition | inhibition, % at 25 µM | AID 434955, 2010; call rule not given here;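 also: growth measured after seven days incubation then overnight dye step; 0% = bacteria only wells and 100% = bacteria with antibiotic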
RecA splice inh: Mtb RecA intein splicing inhibitors, primary screen, biochemical, fluorescence, HTS; Protein RecA (Mycobacterium tuberculosis (strain ATCC 25618 / H37Rv)), P9WHJ3; cell-free RecA intein splicing; inhibition, % (test concentration not listed); actives 0.75% (n = 290,000); AID 2221, 2009; in the data active = inhibition above about 30%;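 also: 0% = vehicle wells and 100% = reference inhibitor control wells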
Target sequence (P9WHJ3 whole entry, looked up, canonical isoform): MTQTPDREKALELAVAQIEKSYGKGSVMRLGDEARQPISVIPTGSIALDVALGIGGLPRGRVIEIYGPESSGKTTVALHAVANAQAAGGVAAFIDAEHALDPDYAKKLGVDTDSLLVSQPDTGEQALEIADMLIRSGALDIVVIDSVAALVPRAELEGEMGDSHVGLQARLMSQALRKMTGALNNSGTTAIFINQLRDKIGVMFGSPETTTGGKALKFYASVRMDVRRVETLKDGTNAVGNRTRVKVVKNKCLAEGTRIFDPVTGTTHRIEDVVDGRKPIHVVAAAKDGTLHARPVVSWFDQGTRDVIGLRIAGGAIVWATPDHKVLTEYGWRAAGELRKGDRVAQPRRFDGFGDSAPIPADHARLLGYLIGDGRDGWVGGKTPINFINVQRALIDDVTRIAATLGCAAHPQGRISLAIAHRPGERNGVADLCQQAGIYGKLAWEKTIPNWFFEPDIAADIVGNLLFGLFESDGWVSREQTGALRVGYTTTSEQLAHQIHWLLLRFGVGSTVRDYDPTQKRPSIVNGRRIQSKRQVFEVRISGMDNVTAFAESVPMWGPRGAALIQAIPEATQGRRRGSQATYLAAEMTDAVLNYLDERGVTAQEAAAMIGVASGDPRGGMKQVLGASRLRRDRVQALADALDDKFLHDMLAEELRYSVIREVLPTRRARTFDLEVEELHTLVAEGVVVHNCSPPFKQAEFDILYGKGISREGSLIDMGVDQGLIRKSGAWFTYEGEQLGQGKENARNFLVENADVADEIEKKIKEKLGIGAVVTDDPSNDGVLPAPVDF
CCHF vOTU inh-2: CCHFV vOTU protease inhibitors, confirmation, biochemical, Pep-AMC substrate, fluorescence; inhibition, % at 11.5 µM; shares compounds with CCHF vOTU inh-1; AID 686976, 2013; Recombinant CCHFV vOTU; actives 17% (n = 1,900)
An asterisk follows results filed as active; i = inactive; / = no result given. An excerpt weighted towards active compounds, which were near 1.1% of everything screened. Rule as the data show it, unless noted: active = inhibition above about 30%; inactive = the rest.

SMILES	BioA inh	BJeLR lethal	Yp Topo-I inh	CCHF vOTU inh-1	Mtb betalactam	RecA splice inh	CCHF vOTU inh-2
CCCCOc1ccc(/C=C(\C(=O)O)c2ccc(S(=O)(=O)N3CCCC3)s2)cc1	3.4	/	10.7	23.9	4.3	/	/
CCOc1ccc2[nH]c(SCC(=O)OC)c([N+](=O)[O-])c2c1	/	0.9	-7.4	-1.8	89.8	-84.8	/
Cc1ccc(/C=C/C(=O)Nc2nccs2)o1	-2.4	5.9	6.7	51.1*	1.5	7.6	1.6
CN(C)N1C(N)=C(C#N)C(c2ccc(F)cc2)C2=C1CC(C)(C)CC2=O (stereo unspecified)	-2.1	2.6	-2.6	30.3*	-2.6	-2.0	-19.1
CC1Cc2nc(SCC(N)=O)n(C)c(=O)c2S1 (stereo unspecified)	1.6	2.0	-9.9	32.1*	2.8	-2.4	-9.4
CN1C(=O)c2cc(NC(=O)c3cccc(F)c3)ccc2OC[C@@H]2O[C@@H](CC(=O)Nc3ccccc3)CC[C@H]21	9.4	/	/	/	/	/	/
CN=C(Nc1cccnc1)c1cccc(C(F)(F)F)c1	6.2	1.7	1.9	49.4*	-4.2	-1.6	-14.5
CCCCNC(=O)C1(C)CCN1C(=O)Cc1cccc2ccccc12 (stereo unspecified)	-0.1	/	1.9	46.7*	/	/	-22.9
C=C(C)COc1ccc(-c2nc(N)ncc2-c2ccc(OC)cc2)c(O)c1	0.2	/	/	29.8*	/	4.8	-8.0
COc1ccccc1-c1cc(C(F)(F)F)nc(S(=O)(=O)CCCC(=O)Nc2cc(C)on2)n1	0.2	-4.7	0.9	10.8	34.2	24.7	/
COC(=O)CSc1[nH]c2ccc(Br)cc2c1[N+](=O)[O-]	/	4.5	5.9	33.4*	99.6	-0.9	0.7
O=C(CNC(=O)Cc1ccccc1)NCC(=O)OCC(=O)c1cccc2ccccc12	-0.2	1.8	3.6	31.0*	-12.8	-2.5	-16.5
O=C(CN1CCOCC1)NCC[C@@H]1CC[C@@H](NC(=O)Nc2ccc(F)cc2)[C@@H](CO)O1	-0.1	/	/	/	/	/	/
C[C@@H]1CCCCO[C@@H](CN(C)C(=O)NC2CCCCC2)[C@H](C)CN([C@@H](C)CO)C(=O)c2cc(NS(=O)(=O)c3cn(C)cn3)ccc2O1	1.8	/	/	/	/	/	/
CCc1ccc2c(CN3CCN(S(=O)(=O)c4cccs4)CC3)cc(=O)oc2c1	/	6.3	-0.4	34.9*	-2.1	0.0	-6.4
CCOc1ccc(/C(O)=C2\C(=O)C(=O)N(CCN(C)C)C2c2cccc(OC)c2OC)cc1Cl (stereo unspecified)	-0.8	3.4	-10.9	29.7*	3.4	1.7	-9.1
CCCC[n+]1ccn(C2=C([O-])c3ccccc3C(=O)/C2=N\S(=O)(=O)c2ccccc2)c1	-0.6	5.8	-8.2	58.2*	11.5	3.7	53.8*
O=C(O)CN1C(=O)/C(=C\c2cc(Br)ccc2OCc2ccc(F)cc2)SC1=S	26.2	1.6	-1.7	31.3*	1.3	10.4	24.9
O=C(Nc1nc(-c2ccncc2)cs1)c1ccc(S(=O)(=O)N2CCOCC2)cc1	/	-11.3	-3.1	39.1*	-6.8	-4.8	-6.8
Oc1c(CN2CCCCC2)ccc2cccnc12	0.2	/	5.0	31.4*	/	/	-18.7
Cc1ccc(COC[C@H](CC(C)C)N2CCN(C(=O)c3cccc(C(F)(F)F)c3)CCC2=O)cc1	/	/	/	25.6	/	/	/
Cc1ccc(C)c(N2CCN(C(=O)CCc3nc(-c4ccccc4C)no3)CC2)c1	-1.4	/	32.2	35.6*	/	/	4.2
COc1ccc(-c2sc3cc(OC)c(OC)cc3c2-c2ccc(O)cc2)cc1	0.6	/	-3.0	32.6*	-3.5	/	-0.6
COc1cc(OC)cc(-c2c(-c3cccs3)c3cc(Br)ccc3n2C)c1	-1.1	/	-11.5	30.7*	17.9	/	-27.9
COc1ccc(S(=O)(=O)Nc2ccc3c(c2)C(=O)N([C@@H](C)CO)C[C@@H](C)[C@@H](CN(C)CC2CC2)OCCCC[C@@H](C)O3)cc1	1.1	/	/	/	/	/	/
SMILES	BioA inh	BJeLR lethal	Yp Topo-I inh	CCHF vOTU inh-1	Mtb betalactam	RecA splice inh	CCHF vOTU inh-2
C[C@H](CO)N1C[C@H](C)[C@H](CN(C)CC2CC2)Oc2cc(C#Cc3ccc(F)cc3)ccc2S1(=O)=O	1.0	/	/	/	/	/	/
O=C(Nc1ccc(N2CCOCC2)cc1)c1cnsn1	5.2	0.8	-6.2	8.5	/	1.3	/
O=c1c2ccccc2nc(/C=C/c2ccccc2)n1CCCO	0.3	-7.3	3.8	19.6	5.9	-0.1	/
CCC(=O)N(CCC(c1ccccc1)c1ccco1)Cc1cccs1 (stereo unspecified)	-1.2	-2.3	-0.5	33.8*	-4.4	16.2	-9.9
COc1ccc(N2C(=O)C(Cl)=C(Nc3ccccc3OC)C2=O)cc1	1.7	-5.7	19.2	36.3*	3.1	0.3	-5.3
Cc1ccc(S(=O)(=O)Nc2cccc3c2O[C@H](CN(C)Cc2ccc4c(c2)OCO4)[C@@H](C)CN([C@H](C)CO)C3=O)cc1	0.5	/	/	/	/	/	/
COc1cc(C)ccc1Oc1nc(-c2ccccc2O)nc2ccccc12	/	6.5	5.6	31.8*	-3.0	-0.4	-0.8
O=C(c1cccc(F)c1)N1CCCCN2[C@H](CO)[C@H](c3ccc(-c4cccnc4)cc3)[C@@H]2C1	-0.1	/	/	/	/	/	/
O=C(O)c1ccccc1NS(=O)(=O)c1ccc(NNC(=S)Nc2ccc(OC(F)F)cc2)c([N+](=O)[O-])c1	/	7.5	-6.8	69.6*	/	14.7	64.7*
COC(=O)[C@]12C[C@H](CC(=O)NCc3cccc(C(F)(F)F)c3)C(=O)N(Cc3ccc4c(c3)OCO4)C1=C[C@H](C(C)(C)C)O[C@@H]2C	/	/	/	34.3*	/	/	10.8
COC1(OC)N=C(N)C2(C#N)C(c3ccc(F)cc3)C12C#N (stereo unspecified)	-1.0	-5.9	-10.6	-3.1	-11.7	0.3	/
O=C(Nc1ccc(O)cc1C(=O)O)c1ccc(NC(=O)c2ccco2)cc1	0.7	/	2.0	36.9*	-11.7	/	-3.4
C[C@H]1CN([C@@H](C)CO)C(=O)CCCn2nncc2CO[C@H]1CN(C)Cc1ccc2c(c1)OCCN2C	0.4	/	/	/	/	/	/
CN(C)C(CNC(=O)c1ccc(NS(=O)(=O)c2ccc3[nH]c(=O)[nH]c3c2)cc1)c1ccccc1 (stereo unspecified)	-0.7	-12.2	-0.8	31.4*	-5.2	-0.4	-16.2
